Compounds without any hit were thinned out: in the full panel of roughly 83,000, 20% have a hit.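 Step 1: grow cells in 96-well plates. Step 2: add test compound at a single concentration. Step 3: incubate 48 h. Step 4: record percent growth.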 A number with no mark means an inactive call. Activity calls are given as the source filed them. Rule for the calls: active = growth percent below 10; inactive = the rest.
Columns and labels:
Experiment in all cases: NCI-60 one-dose screen, 48 h (100 = growth as untreated, 0 = no growth, -100 = all killed)
Conditions in all cases: 10 µM
NCI-H23 lung = tested on: NCI-H23 lung
NCI-H226 lung = tested on: NCI-H226 lung
HOP-62 NSCLC = tested on: HOP-62 NSCLC
NCI-H460 lung = tested on: NCI-H460 lung
NCI-H522 lung = tested on: NCI-H522 lung
A549/ATCC NSCLC = tested on: A549/ATCC NSCLC
786-0 renal = tested on: 786-0 renal
COLO 205 colon = tested on: COLO 205 colon
HOP-92 NSCLC = tested on: HOP-92 NSCLC

Row | SMILES | growth (NCI-H23 lung) | growth (NCI-H226 lung) | growth (HOP-62 NSCLC) | growth (NCI-H460 lung) | growth (NCI-H522 lung) | growth (A549/ATCC NSCLC) | growth (786-0 renal) | growth (COLO 205 colon) | growth (HOP-92 NSCLC) [%]
1 | COc1cc2cc(Oc3ccc(NC(=O)c4ccccc4)cc3)c(C)nc2cc1OC | 83.5% | 9.16% (active) | 43.8% | 94.8% | 7.6% (active) | 89.6% | 118% | 109% | 
2 | O=C1CC(SC(=S)C2CCCC2=O)C(=O)N1 (stereo not given) | 98.4% | 92.4% | 106% | 104% | 109% | 101% | 95.7% | 116% | 
3 | CCOC(=O)c1cc(C(=O)c2cc(OC)cc(OC)c2)n2ncc3ccccc3c12 | 41.9% | 59.1% | 42.6% | 7.07% (active) | 2.64% (active) | 17.9% | 5.34% (active) | 19.1% | 
4 | COC1=CC(=O)OC(c2ccc(OC)cc2)C1 (stereo not given) | 89.2% | 110% | 105% | 109% |  | 108% | 109% | 108% | 98.1
5 | C=CCSC(CC)(CC)C(=O)NC | 99.4% | 97.8% | 102% | 103% | 86.5% | 94.9% | 104% | 120% | 
6 | COc1cc2cc(Oc3ccc(NC(=O)c4ccc(Cl)c(C(F)(F)F)c4)cc3)c(C)nc2cc1OC | 12.5% | 25.5% | 73.1% | 19.7% | 20.3% | 13.8% | 32.2% | 33.1% | 
7 | O=C1/C=C/[C@@H](O)[C@@H]2C[C@@H](O)C[C@H]2/C=C/CCC[C@H](CCc2ccc(C(F)(F)F)cc2)O1 | -10.5% (active) | 0.477% (active) | -4.15% (active) | 9.42% (active) | -58.5% (active) | 8.38% (active) |  |  | 
8 | COc1cc(NC(=O)C2=C(N3CCOCC3)/C(=C/c3ccc(Cl)cc3)CC2)cc(OC)c1OC | 94.6% | 86.1% | 102% | 99.6% | 29.2% | 40.8% | 93.2% | 98.5% | 
9 | COc1ccc(/C=C2\CCCC3=C2N=C2SC(C)=CN2C3c2ccc(OC)cc2)cc1 (stereo not given) | 90.3% | 94.1% | 104% | 104% | 89.6% | 90.7% | 104% | 115% | 
10 | CN(C)CCCOc1ccc(OCCCN(C)C)c2c1C(=O)c1ccccc1C2=O | -19.6% (active) | -5.49% (active) | -1.4% (active) | 0.0676% (active) | -48.5% (active) | 3.96% (active) | 16.6% | -57.9% (active) | 
11 | CCOC(=O)c1cc(C(=O)c2cc(OC)c(OC)c(OC)c2)n2ccc(-c3cc[n+](CC(=O)c4cc(OC)c(OC)c(OC)c4)cc3)cc12 | 63.6% | 90.8% | 94.8% | -10.3% (active) | -21.5% (active) | 31.3% | -82.3% (active) | 43.7% | 
12 | COc1ccc(/C=C/c2nnc(/C=C/c3ccc(OC)c(OC)c3)o2)cc1OC | 25.4% | 63.5% | 35.3% | 15.6% | 9.91% (active) | 32% | 12.8% | 22% | 
13 | COc1ccc(N(C)c2ncnc3occ(C)c23)cc1 | 6.05% (active) | 27.5% | 34.6% | 2.75% (active) | -37.7% (active) | 15% | 17.8% | -62.4% (active) | 
14 | CC(=O)[C@H]1CC[C@]2(C)[C@@H]1CC[C@@H]1[C@@]3(C)CC(CCC#N)(CCC#N)C(=O)C(C)(C)[C@@H]3CC[C@]12C | 86.7% | 94.6% | 99.3% | 101% | 94.1% | 103% | 101% | 106% | 
15 | O=[N+]([O-])c1ccc(/C(=C/c2ccccc2)[n+]2ccccc2)cc1 | 113% | 105% | 110% | 103% |  | 99.7% | 104% | 114% | 
16 | CC(C)(C)OC(=O)N1CCc2c(sc3ncnc(N/N=C/c4ccc(Br)cc4)c23)C1 | 71.8% | 79% | 69% | 39.6% | 35.6% | 50.2% | 76.5% | 41% | 
